SRC2 TRFRET art: flags TR-FRET format artefacts in PPARgamma SRC-2 recruitment agonist screen; hit rate 0.4% among 200,000; AID 1049; TR-FRET ratio at 8 µM; TR-FRET artefact counter-screen; stronger effect = higher value
SRC1 TRFRET art: flags TR-FRET format artefacts in PPARgamma SRC-1 recruitment agonist screen; TR-FRET detection artefact counter-screen, emission ratio; stronger effect = higher value; TR-FRET ratio at 8 µM; hit rate 0.34% among 99,000; in the data active = TR-FRET ratio above about 2300
SRC3 TRFRET art: TR-FRET artefact, counter-screen to PPARgamma/SRC-3 agonist assay. PPARgamma/SRC-3 format; stronger effect = higher value. TR-FRET ratio at 8 µM. hit rate 0.39% among 99,000
PPARg SRC-2 ag: promotes SRC-2 coactivator recruitment by human PPARgamma; P37231; PPARgamma LBD-SRC-2 recruitment, biochemical; activation, % at 8 µM; hit rate 0.34% among 200,000; in the data active = activation above about 22%;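 also: 0% = vehicle and 100% = reference agonist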
Target sequence (P37231 whole entry, looked up, the tested form may be a part): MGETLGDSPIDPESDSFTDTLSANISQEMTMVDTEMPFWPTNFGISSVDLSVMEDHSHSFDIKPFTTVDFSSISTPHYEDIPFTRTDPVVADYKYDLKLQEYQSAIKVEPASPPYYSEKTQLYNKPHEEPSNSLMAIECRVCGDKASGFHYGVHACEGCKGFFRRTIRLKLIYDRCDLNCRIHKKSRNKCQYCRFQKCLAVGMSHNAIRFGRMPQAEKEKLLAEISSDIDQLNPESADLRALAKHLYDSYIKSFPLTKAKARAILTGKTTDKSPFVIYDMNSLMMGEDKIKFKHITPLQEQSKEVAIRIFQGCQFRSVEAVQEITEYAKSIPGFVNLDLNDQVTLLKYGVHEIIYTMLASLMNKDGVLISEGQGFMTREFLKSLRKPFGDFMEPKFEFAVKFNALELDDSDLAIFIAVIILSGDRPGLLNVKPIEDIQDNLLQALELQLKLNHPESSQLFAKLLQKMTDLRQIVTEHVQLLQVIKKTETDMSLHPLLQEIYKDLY
PPARg SRC3 recr: promotes SRC-3 coactivator recruitment by human PPARgamma; P37231; biochemical PPARgamma/SRC-3 coactivator recruitment assay; activation, % at 8 µM; hit rate 0.26% among 200,000; AID 731; in the data active = activation above about 23%;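 also: 0% = DMSO and 100% = reference agonist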
PPARg SRC1 recr: PPARgamma-driven SRC-1 recruitment agonism; P37231; activation, % at 8 µM; PPARgamma-SRC-1 coactivator recruitment biochemical assay; hit rate 0.41% among 200,000; in the data active = activation above about 19%;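 also: 0% = DMSO and 100% = reference agonist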
* marks the source's active call; other numbers are inactive results; . = no result shown. Hits are enriched below; roughly 0.84% of the tested compounds scored in any of these assays. Rule as the data show it, unless noted: active = TR-FRET ratio above about 2000; inactive = the rest.

SMILES	SRC2 TRFRET art	SRC1 TRFRET art	SRC3 TRFRET art	PPARg SRC-2 ag	PPARg SRC3 recr	PPARg SRC1 recr
COc1ccccc1OC(C)C(=O)Nc1nc(-c2ccc(S(=O)(=O)N3CCOCC3)cc2)cs1 (stereo not drawn)	2207*	.	.	8.8	-12.1	5.3
Cc1sc2ncnc(SCC(=O)NNC(=O)COc3cccc4ccccc34)c2c1C	1437	.	.	7.1	-5.0	1.5
Cc1ccc(S(=O)(=O)N2CCCN(c3nc4cc(C)ccc4cc3C#N)CC2)cc1	3009*	.	.	-5.0	11.3	-4.5
COc1cccc(NC(=S)/C(=C(\[O-])c2ccc(OC(F)F)cc2)[n+]2ccccc2)c1	1987*	1864	1727	5.2	1.5	5.2
Cc1cc(/C=C2/NC(=O)N(Cc3ccccc3F)C2=O)c(C)n1C	1764	1719	1554	22.6*	7.6	0.8
O=C(NCCCCO)c1ccc2c3c(cccc13)CC2	1446	1681	1564	4.5	4.8	9.4
O=C1Nc2ccccc2N(O)N1c1ccc(S(=O)(=O)N2CCOCC2)cc1	1677	1652	1731	7.0	2.9	8.9
CC1(C)CC2(CCO1)OC(=O)CC2C(=O)Nc1ccccc1Cl (stereo not drawn)	1786	1726	1518	10.4	4.1	2.4
Cc1cccc(NC(=O)C(=O)NCC2CCCO2)c1 (stereo not drawn)	1417	1556	1372	-4.4	0.9	-9.3
Cc1ccccc1OCC(=O)Nc1ccccc1N1CCC(C)CC1	1634	2038	1771	2.1	-0.8	2.9
COc1ccc(Cn2c(-c3ccc(C)cc3)nc3c(c(=O)c4ccccc4n3C)c2=O)cc1	2131*	2030	1508	29.1*	-0.2	4.5
Nc1cnccc1C(=O)O	1624	1975	1695	3.7	8.2	1.7
Cc1nc2sccc2c(=O)n1N	1689	1751	1494	1.3	-0.8	2.1
Cc1c(Cl)cccc1NC(=O)CCCn1nc([N+](=O)[O-])cc1C	2111*	2085	1427	14.2	2.3	6.6
Cc1ccc(/C(O)=C2\C(=O)C(=O)N(c3cc(C)on3)C2c2cccc(Cl)c2)cc1 (stereo not drawn)	1632	.	.	3.4	10.7	14.9
COCc1cc(C)nc(Nc2ccc(C)cc2C)c1C#N	1983*	.	.	18.7	14.1	13.8
O=C1Cc2cc(CCN3CCN(c4nsc5ccccc45)CC3)c(Cl)cc2N1	1522	1812	1480	2.7	-1.1	3.1
COCCNC(=O)/C(C#N)=C1\N=C(N)c2ccccc21	1606	1784	1738	-2.3	1.5	-0.2
COc1ccc(OC)c(NC(=O)c2nc(-c3ccccc3)oc2C)c1	1605	1959	1399	6.0	8.6	4.2
Cc1noc(C)c1COc1cccc(C(=O)NC(C)(C)C)c1	1705	1860	1409	7.5	3.0	5.9
CCN(CC)c1ccc(N=Cc2ccc(N(CC)CC)cc2O)cc1	1964	.	.	27.4*	41.2*	14.2
Cc1cc([N+](=O)[O-])c2c(c1C)C1C=CCC1C(c1ccccn1)N2 (stereo not drawn)	1479	1578	1391	0.7	3.5	-5.4
CCn1nc(C)c(CNC(=O)CCc2nnc(-c3ccc(C(C)=O)s3)o2)c1C	1593	1676	1273	1.6	2.4	-7.3
Cc1cccc(NC(=O)CSc2c3c(nc4ccccc24)CCC3)n1	1518	1807	1583	6.6	4.9	-2.8
CC(=O)C1=C(C)NC(SCC(=O)c2ccc(-c3ccccc3)cc2)=C(C#N)C1c1cccnc1 (stereo not drawn)	2094*	.	.	12.6	2.5	6.5
SMILES	SRC2 TRFRET art	SRC1 TRFRET art	SRC3 TRFRET art	PPARg SRC-2 ag	PPARg SRC3 recr	PPARg SRC1 recr
CC(=O)Nc1ccc(S(=O)(=O)Nc2nc3ccccc3nc2Sc2nncn2C)cc1	2233*	.	.	7.3	-0.5	0.1
Cc1ccc(NC(=S)NCc2ccc3c(c2)OCO3)cc1C	1647	1815	1566	-5.8	-0.4	-1.0
O=C(Nc1nc(-c2ccccc2)nc2ccccc12)c1ccc(F)cc1	1915	1991	2774*	10.8	34.4*	-0.8
Cc1ccc(S(=O)(=O)NC(=O)NC(=O)N(C)S(=O)(=O)c2ccc(C)cc2)cc1	1634	1757	1545	4.2	9.0	5.4
CCC(=O)NC(=S)Nc1ccc(NC(=S)NC(=O)c2ccccc2)cc1	1582	2679*	1626	2.7	3.2	24.3*
CN(C)CCCN(C(=O)c1ccc(N2C(=O)CCC2=O)cc1)c1nc2c(F)cccc2s1	1737	2031	1580	7.3	1.6	21.8*
O=C(NCc1cccnc1)C(=O)N/N=C/c1ccc([N+](=O)[O-])cc1	1509	1666	1604	-0.1	4.9	7.6
O=C(c1cc(COc2ccc(F)cc2Cl)on1)N1CCCC(OCc2cccnc2)C1 (stereo not drawn)	2120*	1769	1623	39.5*	3.8	3.6
Cc1ccccc1-n1c(-c2ccco2)n[nH]c1=S	1756	1909	1585	26.5*	6.6	8.3
CN(C)S(=O)(=O)c1cccc(NC(=O)c2cc(-c3cccs3)nc3ccccc23)c1	2036*	2272	2449*	-6.4	6.7	-0.3
Cc1nn(-c2ccc(Cl)nn2)c(=O)c2ccccc12	1553	1967	1588	2.8	1.8	0.4
O=C(c1cc(-c2cccs2)nc2ccccc12)N1CCN(S(=O)(=O)c2ccccc2)CC1	2313*	.	.	1.6	-5.4	-4.0
COc1ccc(-c2cc(-c3ccccc3)nc(SCC(=O)Nc3ncc(C)s3)c2C#N)cc1	1511	1750	1299	-4.7	0.5	-2.9
CCCOc1cc(N(CC)CC)ccc1/C=C(/C#N)c1nc2ccc(C)cc2[nH]1	2008*	.	.	37.3*	4.7	2.4
CC(C)(C)c1cc(C(=S)N2CCN(CCO)CC2)cc(C(C)(C)C)c1O	1569	.	.	9.9	28.1*	6.3
c1ccc2c(c1)COC(CN1CCCCC1)OC2	1605	1663	1318	-1.7	-2.1	-4.4
Cc1ccc(S(=O)(=O)NC(=O)COc2ccccc2)cc1	1758	2230	1472	0.4	6.5	21.3*
CC1(C)CC(=O)C(C=Nc2ccccc2C(=O)O)=C(O)C1	1972*	.	.	-0.4	4.3	5.8
Cc1cccc(N(CC(=O)N2CCN(c3ccc(F)cc3)CC2)S(C)(=O)=O)c1C	1524	2469*	1507	0.0	1.5	28.9*
CC(=O)Nc1cccc(NC(=O)c2ccc(C)c([N+](=O)[O-])c2)c1	1815	2324*	1862	5.0	3.0	9.3
CCOC(=O)c1c(NC(=S)Nc2ccc(Cl)cc2)sc(C)c1C	1461	.	.	4.1	1.6	1.9
O=[N+]([O-])c1ccc(-c2ccc(C=Nc3cccc4ccccc34)o2)cc1	1585	.	.	-3.4	7.1	0.3
O=C(Nc1nc(-c2ccc(S(=O)(=O)N3CCCCCC3)cc2)cs1)c1cccs1	2280*	.	.	5.7	0.8	21.8*
CCN1/C(=C/C=C/C=C/c2sc3ccccc3[n+]2CC)Sc2ccccc21	10856*	14504*	13609*	540.8*	339.4*	447.9*

Compound activity: PubChem BioAssay, The Scripps Research Institute Molecular Screening Center
